Several values for one entry are separate records, joined by “and”; a condition that tells them apart may be missing. Identical values can stand only once. Counter-ions that a name gives are not always drawn. ± gives the standard deviation of the averaged measurements.
Tested on: ES2
Experiment: cell viability relative to DMSO control (MTS) (fraction of DMSO control); higher = more viable cells / less growth inhibition
Settings: 10 µM; 48 h
Summary of the method: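 Viability values are fractions of the vehicle-treated control. They come from an MTS assay run per the manufacturer's instructions on TOV-21G and ES2 clear cell carcinoma cells, seeded at 5000 cells per well in 96-well plates. Each compound of a 367-member […] library was added at 10 µM final after 24 h of growth, and the readout was taken after a further 48 h.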

Structure (SMILES)	cell viability
C/C=C(/C)C(=O)O[C@H]1C(C)=C2[C@H]([C@@H]1OC(=O)CCCCCCC)[C@@](C)(OC(C)=O)C[C@H](OC(=O)CCC)[C@@]1(O)[C@H]2OC(=O)[C@@]1(C)O [Thapsigargin]	0.505
C=C(C)[C@H]1Cc2c(ccc3c2O[C@@H]2COc4cc(OC)c(OC)cc4[C@@H]2C3=O)O1 [Rotenone]	0.491
C/C(O)=C(\C#N)C(=O)Nc1cc(Br)ccc1Br	1.06 ± 0.013
N=C(N)NN [Aminoguanidine, HCl]	0.55
Cc1sc2c(c1C)C(c1ccc(Cl)cc1)=N[C@@H](CC(=O)OC(C)(C)C)c1nnc(C)n1-2	0.502
CCC1(c2ccc(N)cc2)CCC(=O)NC1=O (configuration not stated) [Aminoglutethimide]	1.08
CC(C)(c1ccc(OCC2CO2)cc1)c1ccc(OCC2CO2)cc1 (configuration not stated)	0.975
O[C@H]1[C@H]2[C@H](O)CCCN2C[C@H]1O [Swainsonine]	0.98
C[C@@]1(CO)[C@H](O)CC[C@@]2(C)[C@H]1CC[C@H]1C[C@@H]3C[C@@]12CC[C@]3(O)CO [Aphidicolin]	0.419
C[C@@H]1C[C@@H]([C@H](O)CC2CC(=O)NC(=O)C2)C(=O)[C@@H](C)C1 [Cycloheximide]	0.547
CO/C1=C\C(C)=C\[C@@H](C)[C@@H](O)[C@@H](C)C/C(C)=C/C=C/[C@H](OC)[C@@H]([C@@H](C)[C@@H](O)[C@H](C)[C@@]2(O)C[C@@H](O)[C@H](C)[C@@H](C(C)C)O2)OC1=O [Bafilomycin A1]	0.467
COC(=O)C1(OC)CC2OC1(C)n1c3ccccc3c3c4c(c5c6ccccc6n2c5c31)C(=O)N(C)C4 (configuration not stated)	1 and 1.11
N.N.[Cl][Pt][Cl] [Cisplatin]	0.794
C[C@H]1CCC/C=C/[C@@H]2C[C@H](O)C[C@H]2[C@H](O)/C=C/C(=O)O1 [brefeldin A]	0.355
CC(C)[C@@H]1NC(=O)[C@H](C)OC(=O)[C@@H](C(C)C)NC(=O)[C@@H](C(C)C)OC(=O)[C@H](C(C)C)NC(=O)[C@H](C)OC(=O)[C@@H](C(C)C)NC(=O)[C@@H](C(C)C)OC(=O)[C@H](C(C)C)NC(=O)[C@H](C)OC(=O)[C@@H](C(C)C)NC(=O)[C@@H](C(C)C)OC1=O [Valinomycin]	0.482
NC(=S)N/N=C\c1coc2ccccc2c1=O.[Cl][Cu][Cl] [Akt Inhibitor XI]	1.23
CNc1ccc2oc(C[C@H]3O[C@@]4(CC[C@H]3C)O[C@H]([C@H](C)C(=O)c3ccc[nH]3)[C@H](C)C[C@H]4C)nc2c1C(=O)O	0.425
CN1C(=O)CN=C(c2ccc(Cl)cc2)c2cc(Cl)ccc21	1.1
CO[C@@H]1C[C@@H](C[C@H]2CC[C@H](C)[C@H]([C@@H](C)C(=O)O)O2)O[C@]2(O[C@](C)([C@H]3CC[C@@](C)([C@@H]4O[C@@H]([C@H]5O[C@@](O)(CO)[C@H](C)C[C@@H]5C)C[C@@H]4C)O3)C[C@H]2C)[C@@H]1C [Nigericin]	0.437
C[C@@H]1O[C@@H](O[C@H]2C[C@@H](O)[C@]3(CO)[C@H]4[C@H](O)C[C@]5(C)[C@@H](C6=CC(=O)OC6)CC[C@]5(O)[C@@H]4CC[C@]3(O)C2)[C@H](O)[C@H](O)[C@H]1O [Ouabain]	0.439
CN[C@@H]1C[C@H]2O[C@@](C)([C@@H]1OC)n1c3ccccc3c3c4c(c5c6ccccc6n2c5c31)C(=O)NC4 [Staurosporine]	0.301
O=C1Nc2ccccc2C2(CCN(CCc3ccc(C(F)(F)F)cc3)CC2)O1	0.915
